For 17 compounds, Potency results are on record in PubChem BioAssay (NCATS).

The nature of test [1]: qHTS of pediatric cancer cell lines to identify multiple opportunities for drug repurposing: Primary screen for DAOY cells (AID 1347090). Also: nearly all actives have a fitted effect of over 55% in size. Also: potency is read from the fitted curve at half-maximal effect. The procedure, abridged: (§1)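 Cell viability, CellTiter-Glo luminescence; 500-1,000 cells/well, 8- or 11-point titration, 48 h compound exposure at 37 degrees C, 5% CO2. Controls: DMSO neutral, bortezomib 2.3 µM final as positive.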
A general note: qHTS replaces the single test concentration by a dilution series.

Test [2] in a line: qHTS of pediatric cancer cell lines to identify multiple opportunities for drug repurposing: Primary screen for SJ-GBM2 cells (AID 1347091). Also: potency is read from the fitted curve at half-maximal effect. The essentials:
as §1

Test [3] is described as follows: qHTS of pediatric cancer cell lines to identify multiple opportunities for drug repurposing: Primary screen for SK-N-MC cells (AID 1347093). Also: potency is read from the fitted curve at half-maximal effect. The procedure, abridged: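 Metabolically active cells were quantified by ATP-dependent luminescence (CellTiter-Glo, 15 min at room temperature) following 48 h treatment. Cells had been plated at 500-1,000 per well and settled for 5 h beforehand.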

The nature of test [4]: qHTS of pediatric cancer cell lines to identify multiple opportunities for drug repurposing: Primary screen for BT-37 cells (AID 1347094). Also: potency is read from the fitted curve at half-maximal effect. The essentials:
(§2)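 500-1,000 cells/well; 5 h pre-incubation 37 °C/5% CO2; compound pinned; 48 h; CellTiter-Glo, 15 min RT; luminescence. MIPE 11-pt from 0.78 nM, NPC 8-pt from 0.59 nM final. Bortezomib 2.3 µM final as positive control.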

Test [5] in a line: qHTS of pediatric cancer cell lines to identify multiple opportunities for drug repurposing: Primary screen for NB-EBc1 cells (AID 1347095). Also: potency is read from the fitted curve at half-maximal effect. The essentials: as §2
The nature of test [6]: qHTS of pediatric cancer cell lines to identify multiple opportunities for drug repurposing: Primary screen for U-2 OS cells (AID 1347096). Also: nearly all actives have a fitted effect of over 50% in size. The essentials: (§3)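 Cells (500-1,000/well) rested 5 h, then received compounds for 48 h; metabolically active cells were measured by CellTiter-Glo luminescence. Final concentrations spanned up to 46 µM (MIPE, 11-point) or 0.59 nM-46 µM (NPC, 8-point) in primary screens, 11-point in follow-ups.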

A short description of test [7]: qHTS of pediatric cancer cell lines to identify multiple opportunities for drug repurposing: Primary screen for Saos-2 cells (AID 1347097). Also: nearly all actives have a fitted effect of over 40% in size. Also: potency is read from the fitted curve at half-maximal effect. The essentials: as §2
Test [8] can be described thus: qHTS of pediatric cancer cell lines to identify multiple opportunities for drug repurposing: Primary screen for SK-N-SH cells (AID 1347098). Also: nearly all actives have a fitted effect of over 65% in size. The essentials: as §3
Test [9] can be described thus: qHTS of pediatric cancer cell lines to identify multiple opportunities for drug repurposing: Primary screen for NB1643 cells (AID 1347099). Also: nearly all actives have a fitted effect of over 50% in size. Also: potency is read from the fitted curve at half-maximal effect. The essentials:
as §2

Test [10] is described as follows: qHTS of pediatric cancer cell lines to identify multiple opportunities for drug repurposing: Primary screen for A673 cells (AID 1347092). Also: nearly all actives have a fitted effect of over 45% in size. Also: potency is read from the fitted curve at half-maximal effect. The procedure, abridged: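 Luminescence from CellTiter-Glo, taken after 15 min at room temperature, served as the proxy for metabolically active cells following 48 h treatment. Both potency and efficacy were taken from curves fitted to the titration data.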

Records with an inconclusive call do not appear. A number with no mark means an inactive call. Activity calls are given as the source filed them. Calls follow the shape of the dose curve; as a rule, active = well fitted curve in the direction sought with a large enough effect; inconclusive = small, poorly fitted or top-dose-only effect, or another doubt; inactive = no such curve, though single readings can be large; an effect the other way counts as inactive or inconclusive.

As to `NC[C@H]1O[C@H](O[C@H]2[C@H](O)[C@@H](O[C@H]3O[C@H](CO)[C@@H](O)[C@H](N)[C@H]3O)[C@H](N)C[C@@H]2N)[C@H](N)[C@@H](O)[C@@H]1O`, the Potency result in test [1], in [2], in test [3], in test [4], in test [5] and in test [6] was “inactive” throughout. The Potency entry in [7], in test [8] and in [9] was “inactive” each time.

Take `CC(=O)Oc1ccc(C(=C2CCCCC2)c2ccc(OC(C)=O)cc2)cc1`: the Potency result in [1], in test [2], in test [10], in [3], in test [4] and in [7] was “inactive” throughout. For the same compound, the Potency entry in test [8] and in test [9] was “inactive” in each case.

Consider `CN1CCC[C@@H]1c1cccnc1`, for which the Potency entry in test [1], in test [2], in test [3], in test [4], in test [5] and in test [6] was “inactive” throughout. Moreover, the Potency entry in test [7], in [8] and in test [9] was “inactive” in each case.

In the case of `CC(Cc1cccc(C(F)(F)F)c1)NCCOC(=O)c1ccccc1` (stereo unspecified), the Potency entry in test [1], in test [2], in test [10], in test [6], in test [8] and in test [9] was “inactive” throughout.

Take `CC1=C(C(=O)O)N2C(=O)[C@@H](NC(=O)[C@H](N)c3ccc(O)cc3)[C@H]2SC1`: the Potency result in [1], in [2], in [10], in [4], in [5] and in [6] was “inactive” each time. Moreover, the Potency result in test [7], in test [8] and in [9] was “inactive” throughout.

Regarding `Nc1ccn([C@@H]2O[C@H](CO)[C@@H](O)C2(F)F)c(=O)n1`, the Potency was 2.66 µM (active) in test [1]; 0.473 µM (active) in test [2]; 0.0042 µM (active) in [10]; 0.106 µM (active) in [3]; 0.0049 µM (active) in test [4]; 0.0422 µM (active) in test [9]. Besides, in test [6], the Potency result is “inactive”.

Regarding `NCCc1ccn[nH]1`, the Potency entry in test [1], in [2], in [3], in test [4], in test [5] and in [6] was “inactive” each time. Moreover, the Potency entry in [7], in test [8] and in [9] was “inactive” in each case.

In the case of `CCOC(=O)/C=C(C)/C=C/C=C(C)/C=C/c1c(C)cc(OC)c(C)c1C`, the Potency result in [1], in [2], in test [10], in test [4], in [5] and in [6] was “inactive” in each case. In addition, the Potency result in [7], in test [8] and in test [9] was “inactive” in each case.

As to `OC[C@@H](O)[C@@H](O[C@@H]1O[C@H](CO)[C@H](O)[C@H](O)[C@H]1O)[C@H](O)[C@@H](O)CO`, the Potency entry in test [1], in test [2], in [10], in test [4], in [5] and in test [6] was “inactive” each time. In addition, the Potency entry in test [7], in [8] and in test [9] was “inactive” in each case.

With `CCOC(=O)n1ccn(C)c1=S`, the Potency result in test [1], in test [2], in test [10], in [4], in [5] and in test [6] was “inactive” throughout. Besides, the Potency result in test [7], in test [8] and in test [9] was “inactive” in each case.

In the case of `C[C@H](CCC(=O)O)[C@H]1CC[C@H]2[C@@H]3C(=O)C[C@@H]4CC(=O)CC[C@]4(C)[C@H]3CC(=O)[C@]12C`, the Potency result in test [1], in [2], in test [3], in test [4], in [5] and in [6] was “inactive” each time. Further, the Potency entry in test [7], in test [8] and in [9] was “inactive” each time.

In the case of `Cc1c(N(C)CS(=O)(=O)O)c(=O)n(-c2ccccc2)n1C`, the Potency result in test [1], in [2], in test [3], in test [4], in test [5] and in [6] was “inactive” in each case. Besides, the Potency result in [7], in test [8] and in [9] was “inactive” in each case.

In the case of `CCCCCC=CCC=CCCCCCCCC(=O)OCC`, the Potency entry in [1], in test [2], in test [4], in [6] and in test [9] was “inactive” throughout.

Take `O=S1(=O)c2cccc3cccc(c23)N1CCCN1CCN(c2ccc(F)cc2)CC1`: the Potency result in [1], in test [2], in test [4], in test [5], in [7] and in test [9] was “inactive” throughout.

`Cc1cc(N)c2cc(NC(=O)Nc3ccc4nc(C)cc(N)c4c3)ccc2n1`: the Potency entry in test [1], in test [2], in [3], in [4], in test [6] and in [7] was “inactive” in each case.

On to `Oc1ccc(Cl)cc1Sc1cc(Cl)ccc1O`, for which the Potency in test [1] is 21.1 µM (active); in test [2] it was 13.3 µM (active); in test [4], 21.9 µM (active); in [5], 15 µM (active); in test [7], 15 µM (active); in [9], 18.8 µM (active).

As for `COc1cc(N)c(Cl)cc1C(=O)NC1CCN(CCCOc2ccc(F)cc2)CC1OC` (stereo unspecified), the Potency result in test [1], in test [4], in test [5], in test [6], in test [7] and in test [9] was “inactive” in each case.
